# The supplement of paper PMC8728848
# About 410 targets per protein were measured; listed, in parts, are those with the strongest signals and a random draw of the rest.
# B1: HBHA-Rv (Mycobacterium tuberculosum), P0A5P6 (protein)
# chain: MAENSNIDDIKAPLLAALGAADLALATVNELITNLRERAEETRTDTRSRVEESRARLTKLQEDLPEQLTELREKFTAEELRKAAEGYLEAATSRYNELVERGEAALERLRSQQSFEEVSARAEGYVDQAVELTQEALGTVASQTRAVGERAAKLVGIELPKKAAPAKKAAPAKKAAPAKKAAAKKAPAKKAAAKKVTQK
# Assays:
# Experiment in all cases: glycan array binding signal (z-score within array); higher = stronger binding
# Conditions in all cases: glycan notation: IUPAC condensed, linker removed
# [1] = target: Fuc(a1-2)Gal(b1-3)[Fuc(a1-4)]GlcNAc(b1-3)[Fuc(a1-3)[Gal(b1-4)]GlcNAc(b1-6)]Gal(b1-4)Glc
# Outline: (§1)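 Glycan array data were curated from 3228 arrays in the Consortium for Functional Glycomics database and kept only where the protein sequence was available. Glycan names were converted to IUPAC-condensed notation, and columns mapping to the same glycan were averaged. The binding signal is a within-array Z-score, averaged across arrays of the same protein sequence at different concentrations or buffers and across linkers. Negative Z-scores can be read as non-binding.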
# [2] = target: Fuc(a1-2)Gal(b1-4)Glc6S
# Outline: as §1
# [3] = target: Fuc(a1-2)Gal(b1-4)GlcNAc(b1-3)[Fuc(a1-3)[Gal(b1-4)]GlcNAc(b1-6)]Gal(b1-4)Glc
# Outline: as §1
# [4] = target: Fuc(a1-2)Gal6S(b1-3)GlcNAc6S
# Outline: as §1
# [5] = target: Fuc(a1-2)Gal6S(b1-4)Glc
# Outline: as §1
# [6] = target: Fuc(a1-2)[Gal(a1-3)]Gal(b1-3)GlcNAc(b1-3)GalNAc
# Outline: as §1
# [7] = target: Fuc(a1-2)[Gal(a1-3)]Gal(b1-4)GlcNAc(b1-3)GalNAc
# Outline: as §1
# [8] = target: Fuc(a1-2)[Gal(a1-3)]Gal(b1-4)GlcNAc(b1-3)[Fuc(a1-2)[Gal(a1-3)]Gal(b1-4)GlcNAc(b1-6)]GalNAc
# Outline: as §1
# [9] = target: Fuc(a1-2)[GalNAc(a1-3)]Gal(b1-4)Glc
# Outline: as §1
# [10] = target: Fuc(a1-3)[Gal(b1-4)]Glc6S
# Outline: as §1
# [11] = target: Fuc(a1-3)[Gal(b1-4)]GlcNAc(b1-3)GalNAc
# Outline: as §1
# [12] = target: Fuc(a1-3)[Gal3S(b1-4)]Glc
# Outline: as §1
# [13] = target: Fuc(a1-4)GlcNAc
# Outline: as §1
# [14] = target: Gal(a1-3)Gal(b1-4)GlcNAc(b1-6)GalNAc
# Outline: as §1
# [15] = target: Gal(b1-3)GlcNAc(b1-2)Man(a1-3)[GlcNAc(b1-4)][Gal(b1-3)GlcNAc(b1-2)Man(a1-6)]Man(b1-4)GlcNAc(b1-4)GlcNAc
# Outline: as §1
# [16] = target: Gal(b1-3)GlcNAc(b1-3)Gal(b1-4)[Fuc(a1-3)]GlcNAc(b1-6)[Gal(b1-3)GlcNAc(b1-3)]Gal(b1-4)Glc
# Outline: as §1
# [17] = target: Gal(b1-3)GlcNAc(b1-6)GalNAc
# Outline: as §1
# [18] = target: Gal(b1-3)[Fuc(a1-4)]GlcNAc(b1-2)Man
# Outline: as §1
# [19] = target: Gal(b1-4)GlcNAc(b1-2)Man
# Outline: as §1
# [20] = target: Gal(b1-4)GlcNAc(b1-2)Man(a1-3)[Gal(b1-4)GlcNAc(b1-2)Man(a1-6)]Man(b1-4)GlcNAc(b1-4)GlcNAc
# Outline: as §1
# [21] = target: Gal(b1-4)GlcNAc(b1-2)Man(a1-3)[Gal(b1-4)GlcNAc(b1-2)Man(a1-6)][GlcNAc(b1-4)]Man(b1-4)GlcNAc(b1-4)[Fuc(a1-6)]GlcNAc
# Outline: as §1
# [22] = target: Gal(b1-4)GlcNAc(b1-2)Man(a1-3)[GlcNAc(b1-4)][Gal(b1-4)GlcNAc(b1-2)Man(a1-6)]Man(b1-4)GlcNAc(b1-4)GlcNAc
# Outline: as §1
# [23] = target: Gal(b1-4)GlcNAc(b1-2)[Gal(b1-4)GlcNAc(b1-4)]Man(a1-3)[GlcNAc(b1-4)][Gal(b1-4)GlcNAc(b1-2)[Gal(b1-4)GlcNAc(b1-6)]Man(a1-6)]Man(b1-4)GlcNAc(b1-4)GlcNAc
# Outline: as §1
# [24] = target: Gal(b1-4)GlcNAc(b1-2)[Gal(b1-4)GlcNAc(b1-6)]Man(a1-6)[GlcNAc(b1-4)][Gal(b1-4)GlcNAc(b1-2)[Gal(b1-4)GlcNAc(b1-4)]Man(a1-3)]Man(b1-4)GlcNAc(b1-4)[Fuc(a1-6)]GlcNAc
# Outline: as §1
# [25] = target: Gal(b1-4)GlcNAc(b1-3)Gal(b1-4)GlcNAc(b1-3)Gal(b1-4)GlcNAc(b1-2)[Gal(b1-4)GlcNAc(b1-3)Gal(b1-4)GlcNAc(b1-3)Gal(b1-4)GlcNAc(b1-6)]Man(a1-6)[Gal(b1-4)GlcNAc(b1-3)Gal(b1-4)GlcNAc(b1-3)Gal(b1-4)GlcNAc(b1-2)Man(a1-3)]Man(b1-4)GlcNAc(b1-4)[Fuc(a1-6)]GlcNAc
# Outline: as §1
# [26] = target: Gal(b1-4)GlcNAc(b1-3)Gal(b1-4)GlcNAc(b1-6)[Gal(b1-3)]GalNAc
# Outline: as §1
# [27] = target: Gal(b1-4)GlcNAc(b1-3)[Fuc(a1-3)GlcNAc(b1-6)]Gal(b1-4)Glc
# Outline: as §1
binder,measurement,setting,value
B1,glycan array binding signal (z-score),[1],-0.277
same,glycan array binding signal (z-score),[2],-0.121
same,glycan array binding signal (z-score),[3],-0.392
same,glycan array binding signal (z-score),[4],4.34
same,glycan array binding signal (z-score),[5],0.069
same,glycan array binding signal (z-score),[6],-0.259
same,glycan array binding signal (z-score),[7],-0.204
same,glycan array binding signal (z-score),[8],2.82
same,glycan array binding signal (z-score),[9],0.064
same,glycan array binding signal (z-score),[10],-0.398
same,glycan array binding signal (z-score),[11],-0.275
same,glycan array binding signal (z-score),[12],-0.017
same,glycan array binding signal (z-score),[13],20
same,glycan array binding signal (z-score),[14],0.154
same,glycan array binding signal (z-score),[15],0.595
same,glycan array binding signal (z-score),[16],-0.453
same,glycan array binding signal (z-score),[17],-0.248
same,glycan array binding signal (z-score),[18],1.28
same,glycan array binding signal (z-score),[19],1.37
same,glycan array binding signal (z-score),[20],0.061
same,glycan array binding signal (z-score),[21],-0.352
same,glycan array binding signal (z-score),[22],-0.309
same,glycan array binding signal (z-score),[23],-0.455
same,glycan array binding signal (z-score),[24],-0.428
same,glycan array binding signal (z-score),[25],-0.41
same,glycan array binding signal (z-score),[26],-0.399
same,glycan array binding signal (z-score),[27],-0.398
